Rows were chosen to be rich in hits. Some 12% of all compounds tested hit in one or more screens of this group.
Arbovirus inh – arbovirus infection inhibition | arbovirus infection cell-based antiviral screen | hit rate 0.37% among 200,000 | inhibition, % at 10 µM; in the data active means inhibition above about 30%
WT yeast gro inh – growth inhibition of WT yeast, mitochondrial fusion screen; mitochondrial fusion phenotypic screen, WT strain; inhibition, % at 10 µM; hit rate 2.1% among 190,000; in the data active means inhibition above about 58%; tested in S. cerevisiae
CHOP inhibitor – blocks CHOP induction under ER stress; inhibition, % at 10 µM; hit rate 3.8% among 220,000; CHO-K1 CHOP-promoter luciferase, tunicamycin-induced, 15-18 h;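 active means compounds that reduced the stress-induced luciferase reporter signal by more than about 70% of percent inhibition, limit read from the data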
Lmaj promast – inhibitors of Leishmania major promastigote growth | Leishmania major promastigotes, resazurin fluorescence viability | inhibition, % at 10 µM | hit rate 9% among 200,000 | AID 1063; in the data active means inhibition above about 50%;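 further: promastigotes grown with compound for 44 hours at 28 °C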
Large screens that a line does not name were inactive.

CCCOc1ccc(N2C(=O)CC(SCc3nc4ccccc4[nH]3)C2=O)cc1 (stereo not given)	none
O=S1(=O)C=C(SCc2cccc(Cl)c2)Nc2ccccc21	none
Cn1c(N)c(C(=O)COC(=O)[C@H](Cc2ccccc2)N2C(=O)c3ccccc3C2=O)c(=O)n(C)c1=O	none
COc1ccc(C)cc1NC(=O)COC(=O)c1ccc([N+](=O)[O-])o1	none
CN(C1=C(NC(=O)c2ccc(Cl)cc2)C(=O)c2ccccc2C1=O)c1ccccc1	WT yeast gro inh 72.8, Lmaj promast 63.8
COc1cc(C(=O)Nc2ccccc2C2COC(=O)C2=N)cc(OC)c1OC (stereo not given)	none
COc1ccccc1NC(=O)N(Cc1ccccc1)C1=NCC(C)S1 (stereo not given)	none
COc1cc(/C=N\NC(=O)c2ccc(Cn3nc([N+](=O)[O-])c(Cl)c3C)o2)ccc1O	none
CCOC(=O)C1=NOC2C3CC(C12)C1C(=O)N(CCc2ccc(OC)c(OC)c2)C(=O)C31 (stereo not given)	none (no result: Arbovirus inh, WT yeast gro inh, Lmaj promast)
COc1ccccc1C(=O)ON=C1c2ccccc2-c2ccccc21	Lmaj promast 50.8
CCNC(=S)N/N=C/c1ccc(OCCOc2ccccc2C)cc1	CHOP inhibitor 85
Cc1ccc(-c2cc(C(F)F)nc(NCc3cccs3)n2)cc1	CHOP inhibitor 91
CCn1c(CNC(=O)c2ccccc2F)nnc1SCC(=O)NC1CCCCC1C (stereo not given)	none
CC(C)(C)OC(=O)NCCCC[C@H](NC(=O)c1nc[nH]c1C(=O)N1CCN(c2ccccc2)CC1)C(=O)OC(C)(C)C	none (no result: Arbovirus inh, WT yeast gro inh, Lmaj promast)
O=C(NC12CC3CC(CC(C3)C1)C2)C1CC(=O)N(c2ccccc2)C1 (stereo not given)	none
O=C(/C=C/c1ccc(Cl)cc1Cl)NCCN1CCOCC1	Lmaj promast 71.0
CCN(CC)c1ncnc2c1ncn2Cc1c(Cl)cccc1Cl	none
Cc1nc(N2CCOCC2)nc(OCCN2CCOCC2)c1[N+](=O)[O-]	none
O=C(Nc1cccc(Cl)c1Cl)C1CC(=O)N(c2ccc(Br)cc2)C1 (stereo not given)	CHOP inhibitor 78
O=C(CN1CCN(c2ccccc2)CC1)N1CCc2[nH]c3ccccc3c2C1	Lmaj promast 90.8
CC(C)=CCC/C(C)=C/CCC(C)NCCN1CCNCC1 (stereo not given)	CHOP inhibitor 95, Lmaj promast 101
CN(CCN1CCOCC1)Cc1nc(-c2ccc(Cl)cc2)no1	none (no result: Arbovirus inh, WT yeast gro inh, Lmaj promast)
O=c1[nH]c(NNC(=S)NCc2ccccc2)nc2c1C1(CCCCC1)Cc1ccccc1-2	CHOP inhibitor 87
COc1ccc(Nc2nc(N3CCCCC3)c3ccccc3n2)cc1	WT yeast gro inh 74.6, CHOP inhibitor 82.0, Lmaj promast 100.2
O=C(/C=C/c1cn(-c2ccccc2)nc1-c1ccccc1)Nc1ccc(C(=O)O)cc1	none
Cc1ccc(C(O)P(=O)(OCc2ccccc2)c2ccc(N(C)C)cc2)cc1 (stereo not given)	none (no result: Arbovirus inh, WT yeast gro inh, Lmaj promast)
O=C(/C=C/c1ccccc1Cl)c1cccnc1	Lmaj promast 98
COc1ccccc1NC(=O)COc1ccc(Br)cc1CNCCCN1CCOCC1	Lmaj promast 77
CC1(C(=O)NCCCNc2ncc(C(F)(F)F)cc2Cl)C=CCN1C(=O)c1ccccc1 (stereo not given)	none
CCOC(=O)Cc1ccc2sc(-c3ccccc3)nc2c1	WT yeast gro inh 64
CC1CCCN(CCCNC(=O)c2cc3c(Cl)nc4ccccc4c3s2)C1 (stereo not given)	Lmaj promast 100
CCCC1=C(C(=O)OCC)C(c2ccc(OC)c(C)c2OC)C(C#N)=C(N)O1 (stereo not given)	CHOP inhibitor 72
CC(C)N(Cc1ccccc1)C(=S)NC1CCCCC1	WT yeast gro inh 64
O=C(NCc1ccco1)C1CCCN1C(=O)Nc1ccc(Cl)cc1 (stereo not given)	none
Oc1c(C(Nc2cccc(C(F)(F)F)c2)c2cccnc2)ccc2cccnc12 (stereo not given)	Lmaj promast 99.6
COc1ccc(CCC(C)Nc2cccc(C)c2)cc1 (stereo not given)	CHOP inhibitor 82
Cc1cc(C)c(S(=O)(=O)c2ccccc2C)c(SCC(C)C)n1	Lmaj promast 92
CCOC(=O)CNC(=S)N(CCCN1CCCCC1)Cc1cccs1	none
CC(NC(=S)Nc1ccc(Cl)cc1)C(c1ccccc1)N1CCOCC1 (stereo not given)	none
Cc1ccc(-c2csc(NC(=O)C3CC=CCC3C(=O)O)c2C(=O)OC(C)C)cc1 (stereo not given)	Arbovirus inh 47
O=C1CC(Sc2nnc(-c3ccccc3O)o2)C(=O)N1c1ccccc1 (stereo not given)	none
C=CCn1c(C)cc(C(=O)CSc2nc3ccccc3[nH]2)c1C	Lmaj promast 70
O=C(CN1CCN(C2CCCCC2)CC1)NCCC1=CCCCC1	Lmaj promast 94
CC(=O)N(Cc1ccc(F)cc1)C1=C(NCc2ccccc2)C(=O)c2ccccc2C1=O	Lmaj promast 100 (no result: CHOP inhibitor)
COc1ccc(C(=S)N2CCOCC2)cc1OS(=O)(=O)c1ccccc1[N+](=O)[O-]	none
CC(=O)c1cc(CN2CCN(CCc3ccccc3)C(CCO)C2)cs1 (stereo not given)	Lmaj promast 77
Cc1ccccc1Nc1c(-c2cccnc2)nc2cccc(C)n12	none
CCCCC(CC)CNC(=O)C1CC=CCC1C(=O)O (stereo not given)	none
Cc1ccc2oc(=O)n(CC(=O)OCCC(C)C)c2c1	none (no result: Arbovirus inh, WT yeast gro inh, Lmaj promast)

Screening data as filed in PubChem BioAssay.
